Reference: PubChem BioAssay (EPA / NIEHS)
“And” between values parts separate entries of the source, which are not always exact repeats. Identical values can stand only once. Where a structure was tested more than once in an assay, its records may differ in their call. The source made the active and inactive calls. Rule for the calls: active = hit-call score of the fitted dose curve at least 0.9, where 1 is the maximum; inactive = score below 0.9.

Tests used:
[1] = ATG_GLI_CIS: Attagene CIS-FACTORIAL HepG2 Assay for human Zinc Finger Protein GLI1 (AID 2282945); conditions: HepG2, Attagene cis-factorial reporter mRNA, GLI element; actives raise or lower the signal
In short: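 Bidirectional curve fits relative to DMSO, using reporter mRNA levels from RT-PCR plus capillary electrophoresis. Cells were HepG2 transiently carrying cis-regulated reporter constructs, harvested 24 h after dosing.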

[2] = ATG_GRE_CIS: Attagene CIS-FACTORIAL HepG2 Assay for human Glucocorticoid Response Elements (GRE) (AID 2282947); conditions: HepG2 GRE cis-reporter, Attagene multiplex mRNA; actives raise or lower the signal
In short: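 Reporter transcripts read by RT-PCR with capillary electrophoresis fluorescence after a 24 h chemical exposure of HepG2 cells transiently transfected with multiple cis-element reporter units. Gain or loss fitted against DMSO.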

[3] = ATG_ISRE_CIS: Attagene CIS-FACTORIAL HepG2 Assay for human Interferon Regulatory Factor 1 (IRF1) binding to an Interferon-Stimulated Response Element (ISRE) (AID 2282948); conditions: HepG2 ISRE cis-reporter (Attagene), mRNA transcription readout; actives raise or lower the signal
In short: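 Read-out: fluorescent RT-PCR products resolved by capillary electrophoresis, reporting endogenous transcription factor activity via ISRE-driven reporter mRNA in transfected HepG2 cells dosed for 24 h; gain or loss fitted relative to DMSO.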

[4] = ATG_M_32_CIS: Attagene CIS-FACTORIAL HepG2 Assay for M32 Transcription Factor (Internal Marker) (AID 2282949); conditions: HepG2 Attagene cis-factorial M32 reporter, mRNA; actives raise or lower the signal;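 note: background control marker of the multiplexed CIS panel rather than a real target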
In short: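 HepG2 human liver cells transiently transfected with cis-promoter-driven multiple reporter transcription units, dosed 24 h. Reporter mRNA quantified by RT-PCR, FAM-labelled primer extension, HpaI digest and capillary electrophoresis; bidirectional fit versus DMSO baseline.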

[5] = biological target: Hypoxia-inducible factor 1-alpha (Homo sapiens) (UniProt Q16665); experiment: ATG_HIF1a_CIS: Attagene CIS-FACTORIAL HepG2 Assay for human Hypoxia Inducible Factor 1 (HIF1A) (AID 2282951); conditions: HepG2 Attagene cis-factorial HIF1a reporter transcription; actives raise or lower the signal
In short: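 Measures endogenous transcription-factor activity through cis-regulated reporter mRNA in HepG2. Cells dosed 24 h; transcripts quantified by RT-PCR with 6-FAM-labelled products separated by capillary electrophoresis; DMSO serves as negative control.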

[6] = biological target: Hepatocyte nuclear factor 6 (Homo sapiens) (UniProt Q9UBC0); experiment: ATG_HNF6_CIS: Attagene CIS-FACTORIAL HepG2 Assay for human Hepatocyte Nuclear Factor 6 (HNF6) (AID 2282952); conditions: HepG2 Attagene cis-factorial HNF6 reporter transcription; actives raise or lower the signal
In short: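 Twenty-four-hour chemical treatment of reporter-transfected HepG2 cells precedes RNA isolation, DNase-treated reverse transcription and PCR of reporter sequences. Labelled fragments are sized by capillary electrophoresis and fitted bidirectionally versus DMSO.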

[7] = biological target: Heat shock factor protein 1 (Homo sapiens) (UniProt Q00613); experiment: ATG_HSE_CIS: Attagene CIS-FACTORIAL HepG2 Assay for human Heat Shock Transcription Factor 1 (HSE) (AID 2282953); conditions: HepG2 HSE cis-reporter, Attagene RNA transcription; actives raise or lower the signal
In short: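 Using HepG2 with transfected cis-driven reporter constructs, compound effects on endogenous factor activity are scored as reporter mRNA change at 24 h. Detection: RT-PCR, HpaI digestion, capillary electrophoresis; bidirectional fitting to DMSO.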

[8] = ATG_MRE_CIS: Attagene CIS-FACTORIAL HepG2 Assay for human Metal Responsive Element (MRE) (AID 2282954); conditions: HepG2 MRE cis-reporter transcription, Attagene multiplex; actives raise or lower the signal
In short: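 Endogenous MRE-dependent transcription read as reporter mRNA in transiently transfected human HepG2 cells at 24 h. RNA reverse-transcribed, PCR-amplified, labelled and resolved by capillary electrophoresis; gain or loss relative to DMSO.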

[9] = ATG_PBREM_CIS: Attagene CIS-FACTORIAL HepG2 Assay for human Phenobarbital-responsive Enhancer Module (PBREM) (AID 2282955); conditions: HepG2 PBREM cis-reporter, Attagene multiplexed transcription; actives raise or lower the signal
In short: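 Fluorescence of labelled reporter cDNA fragments, resolved by capillary electrophoresis, gives mRNA induction in transfected HepG2 cells treated for 24 h; DMSO serves as negative control and baseline.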

[10] = biological target: Paired box protein Pax-6 (Homo sapiens) (UniProt P26367); experiment: ATG_Pax6_CIS: Attagene CIS-FACTORIAL HepG2 Assay for human Paired Box 6 (PAX6) (AID 2282956); conditions: HepG2 CIS-FACTORIAL PAX6 reporter transcription, RNA readout; actives raise or lower the signal
In short: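 Readout: reporter transcript fluorescence after RT-PCR and capillary electrophoresis. Cells: HepG2, transiently transfected with cis-regulated MRTUs. Exposure 24 h. Gain or loss of signal fitted bidirectionally relative to DMSO.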

[11] = ATG_PXRE_CIS: Attagene CIS-FACTORIAL HepG2 Assay for human Pregnane X Receptor Element (PXRE) (AID 2282957); conditions: HepG2 Attagene CIS-FACTORIAL PXRE reporter, mRNA; actives raise or lower the signal
In short: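 Bidirectional activity, baselined to DMSO, derived from reporter mRNA fluorescence (RT-PCR plus capillary electrophoresis) in HepG2 cells bearing cis-promoter reporter units, 24 h exposure.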

[12] = ATG_PPRE_CIS: Attagene CIS-FACTORIAL HepG2 Assay for human Peroxisome Proliferator-activated Response Element (PPRE) (AID 2282958); conditions: HepG2 PPRE cis-element reporter, Attagene transcription factor profiling; actives raise or lower the signal
In short: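 Cells are first transfected transiently with the multiplexed reporter library, then dosed for 24 h. Total RNA is reverse-transcribed, amplified, fluorescently end-labeled and HpaI-cut before capillary electrophoresis; activity is fitted bidirectionally against DMSO controls.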

[13] = ATG_RORE_CIS: Attagene CIS-FACTORIAL HepG2 Assay for human RAR-related Orphan Receptor Element (RORE) (AID 2282959); conditions: HepG2 Attagene cis-factorial RORE reporter, mRNA; actives raise or lower the signal
In short: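 Cells were HepG2 carrying transfected cis-regulated reporter constructs, dosed for 24 hours. Total RNA was reverse-transcribed and reporter cDNA amplified, fluorescently labeled and sized by capillary electrophoresis. Activity was fitted bidirectionally relative to DMSO.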

[14] = ATG_Sox_CIS: Attagene CIS-FACTORIAL HepG2 Assay for human SRY-box transcription factor (SOX) (AID 2282960); conditions: HepG2 Attagene cis-factorial SOX reporter, mRNA; actives raise or lower the signal
In short: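 Transient MRTU transfection of HepG2; 24 h compound incubation; TriZol RNA, oligo(dT) RT, PCR, 6-FAM primer extension, HpaI cut, CE. Bidirectional fit, DMSO = baseline.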

[15] = biological target: Transcription factor Sp1 (Homo sapiens) (UniProt P08047); experiment: ATG_Sp1_CIS: Attagene CIS-FACTORIAL HepG2 Assay for human Specificity Protein 1 (Sp1) (AID 2282961); conditions: HepG2 Sp1 cis-reporter transcription, actives raise or lower the signal
In short: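 Endogenous Sp1 activity was gauged in human liver HepG2 cells bearing transfected reporter units under a cis-regulating promoter. After 24 h dosing, reporter mRNA was quantified by RT-PCR with capillary electrophoresis, and activity fitted bidirectionally versus DMSO.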

[16] = ATG_SREBP_CIS: Attagene CIS-FACTORIAL HepG2 Assay for human Sterol Regulatory Element Binding (SREBP) (AID 2282962); conditions: HepG2 Attagene cis-factorial SREBP reporter, mRNA; actives raise or lower the signal
In short: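 Readout: fluorescent reporter-transcript peaks resolved by capillary electrophoresis after RT-PCR. Cells were human HepG2 carrying transfected cis-promoter reporter constructs, dosed for 24 h. Gain or loss of signal was fitted against DMSO controls.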

[17] = biological target: Signal transducer and activator of transcription 3 (Homo sapiens) (UniProt P40763); experiment: ATG_STAT3_CIS: Attagene CIS-FACTORIAL HepG2 Assay for human Signal Transducer and Activator of Transcription 3 (STAT3) (AID 2282963); conditions: HepG2, Attagene cis-factorial STAT3 reporter transcription; actives raise or lower the signal
In short: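 Readout is reporter transcript quantified by RT-PCR and capillary electrophoresis, with 6-FAM primer extension and HpaI digestion. Total RNA is taken 24 h after dosing transiently transfected HepG2 carrying cis-regulated reporter units. Bidirectional fit against DMSO.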

[18] = ATG_TA_CIS: Attagene CIS-FACTORIAL HepG2 Assay for human TA Basal Promoter (AID 2282964); conditions: HepG2 Attagene CIS-factorial TA basal promoter reporter; actives raise or lower the signal
In short: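 Transient MRTU transfection of HepG2 preceded 24 h compound exposure. Reporter mRNA levels were then read by RT-PCR with capillary electrophoresis, and this background-control endpoint was fitted bidirectionally to DMSO.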

[19] = biological target: Bile acid receptor (Homo sapiens) (UniProt Q96RI1); experiment: ATG_IR1_CIS: Attagene CIS-FACTORIAL HepG2 Assay for human Nuclear Receptor Subfamily 1 Group H Member 4 (NR1H4), IR1 submotif (AID 2282946); conditions: IR1 reporter transcription, actives raise or lower the signal
In short: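 HepG2 cells transiently transfected with multiplexed cis-element reporter units read endogenous transcription factor activity. After 24 h compound exposure, reporter mRNA was quantified by RT-PCR, fluorescent labelling, HpaI digestion and capillary electrophoresis; bidirectional fitting versus DMSO baseline.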

[20] = ATG_M_06_CIS: Attagene CIS-FACTORIAL HepG2 Assay for M06 Transcription Factor (Internal Marker) (AID 2282950); conditions: HepG2 Attagene CIS-FACTORIAL M06 internal marker reporter; actives raise or lower the signal
In short: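 One of many multiplexed endpoints: HepG2 reporter mRNA after 24 h dosing, detected by RT-PCR and capillary electrophoresis fluorescence; gain or loss of signal analysed against DMSO.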

Measured: AC50

Sequence of Transcription factor Sp1 (Homo sapiens) (P08047 whole entry, looked up): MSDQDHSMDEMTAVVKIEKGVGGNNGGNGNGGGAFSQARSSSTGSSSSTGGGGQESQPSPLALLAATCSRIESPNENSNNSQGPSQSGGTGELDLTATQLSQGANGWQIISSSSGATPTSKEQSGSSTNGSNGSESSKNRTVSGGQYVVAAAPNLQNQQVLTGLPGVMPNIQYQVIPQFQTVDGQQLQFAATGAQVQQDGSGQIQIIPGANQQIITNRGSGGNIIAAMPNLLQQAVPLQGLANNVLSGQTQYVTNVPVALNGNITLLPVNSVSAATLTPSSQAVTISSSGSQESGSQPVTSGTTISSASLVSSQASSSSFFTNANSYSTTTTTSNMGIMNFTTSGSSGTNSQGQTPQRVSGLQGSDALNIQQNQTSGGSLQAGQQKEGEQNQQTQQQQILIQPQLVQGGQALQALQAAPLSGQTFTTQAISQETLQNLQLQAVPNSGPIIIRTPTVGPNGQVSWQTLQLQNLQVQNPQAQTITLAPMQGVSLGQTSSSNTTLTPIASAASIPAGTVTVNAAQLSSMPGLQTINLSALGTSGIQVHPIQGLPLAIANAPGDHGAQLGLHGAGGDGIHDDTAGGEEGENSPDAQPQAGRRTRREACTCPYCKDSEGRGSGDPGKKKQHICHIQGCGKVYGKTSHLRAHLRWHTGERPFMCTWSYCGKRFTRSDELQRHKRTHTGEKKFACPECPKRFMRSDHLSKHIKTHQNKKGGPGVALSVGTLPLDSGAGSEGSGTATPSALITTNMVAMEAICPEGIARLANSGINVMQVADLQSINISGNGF
Sequence of Bile acid receptor (Homo sapiens) (Q96RI1 whole entry, looked up): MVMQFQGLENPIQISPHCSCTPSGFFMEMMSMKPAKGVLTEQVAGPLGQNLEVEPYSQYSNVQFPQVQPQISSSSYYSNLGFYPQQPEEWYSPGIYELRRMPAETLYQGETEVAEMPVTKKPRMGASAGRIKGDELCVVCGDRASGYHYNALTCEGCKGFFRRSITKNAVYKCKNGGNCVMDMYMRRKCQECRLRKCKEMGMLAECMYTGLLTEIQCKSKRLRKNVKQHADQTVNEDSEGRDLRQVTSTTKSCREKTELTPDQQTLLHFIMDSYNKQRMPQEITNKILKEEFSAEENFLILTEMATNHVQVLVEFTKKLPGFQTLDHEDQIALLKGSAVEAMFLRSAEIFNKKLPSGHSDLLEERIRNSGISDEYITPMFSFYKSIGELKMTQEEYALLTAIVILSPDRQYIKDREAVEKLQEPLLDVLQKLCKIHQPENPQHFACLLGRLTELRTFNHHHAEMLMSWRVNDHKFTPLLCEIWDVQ
Sequence of Hepatocyte nuclear factor 6 (Homo sapiens) (Q9UBC0 whole entry, looked up, the tested form may be a part): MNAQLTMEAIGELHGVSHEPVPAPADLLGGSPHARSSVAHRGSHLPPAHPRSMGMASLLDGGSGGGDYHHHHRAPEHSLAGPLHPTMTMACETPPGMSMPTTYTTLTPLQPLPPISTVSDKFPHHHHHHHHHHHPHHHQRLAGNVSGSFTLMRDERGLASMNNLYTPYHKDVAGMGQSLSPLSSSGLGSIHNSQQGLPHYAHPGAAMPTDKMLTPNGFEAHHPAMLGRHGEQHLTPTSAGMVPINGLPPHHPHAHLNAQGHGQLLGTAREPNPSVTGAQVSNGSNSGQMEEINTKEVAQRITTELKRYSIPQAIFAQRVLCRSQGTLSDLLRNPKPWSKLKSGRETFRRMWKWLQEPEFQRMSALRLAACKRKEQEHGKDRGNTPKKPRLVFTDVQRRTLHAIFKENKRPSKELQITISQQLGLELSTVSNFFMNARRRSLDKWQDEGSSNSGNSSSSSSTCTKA
Sequence of Heat shock factor protein 1 (Homo sapiens) (Q00613 whole entry, looked up): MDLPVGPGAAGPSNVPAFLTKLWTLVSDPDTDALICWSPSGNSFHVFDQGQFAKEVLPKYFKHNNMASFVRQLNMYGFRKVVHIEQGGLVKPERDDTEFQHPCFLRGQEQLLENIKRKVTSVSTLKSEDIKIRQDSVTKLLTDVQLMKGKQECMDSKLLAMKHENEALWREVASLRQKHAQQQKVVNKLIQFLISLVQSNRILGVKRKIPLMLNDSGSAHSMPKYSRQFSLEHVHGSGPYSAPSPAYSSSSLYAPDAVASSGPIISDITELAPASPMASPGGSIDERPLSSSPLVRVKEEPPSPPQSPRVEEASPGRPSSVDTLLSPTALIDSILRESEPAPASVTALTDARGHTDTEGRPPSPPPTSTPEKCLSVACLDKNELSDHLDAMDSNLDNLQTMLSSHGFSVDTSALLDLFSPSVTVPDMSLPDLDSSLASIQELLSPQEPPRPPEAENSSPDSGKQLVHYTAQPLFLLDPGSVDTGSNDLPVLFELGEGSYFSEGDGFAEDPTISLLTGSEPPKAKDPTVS
Sequence of Paired box protein Pax-6 (Homo sapiens) (P26367 whole entry, looked up): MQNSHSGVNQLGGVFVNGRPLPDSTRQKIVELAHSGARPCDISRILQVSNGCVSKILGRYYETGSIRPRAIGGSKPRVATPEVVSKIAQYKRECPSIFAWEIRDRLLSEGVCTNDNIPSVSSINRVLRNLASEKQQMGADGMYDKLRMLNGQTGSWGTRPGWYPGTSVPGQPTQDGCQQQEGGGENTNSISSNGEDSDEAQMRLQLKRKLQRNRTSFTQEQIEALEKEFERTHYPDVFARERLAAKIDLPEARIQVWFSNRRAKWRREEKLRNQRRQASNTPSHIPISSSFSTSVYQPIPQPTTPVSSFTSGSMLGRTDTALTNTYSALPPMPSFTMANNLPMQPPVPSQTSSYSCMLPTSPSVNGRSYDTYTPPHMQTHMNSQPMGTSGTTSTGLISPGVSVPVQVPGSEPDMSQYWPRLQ
Sequence of Hypoxia-inducible factor 1-alpha (Homo sapiens) (Q16665 whole entry, looked up): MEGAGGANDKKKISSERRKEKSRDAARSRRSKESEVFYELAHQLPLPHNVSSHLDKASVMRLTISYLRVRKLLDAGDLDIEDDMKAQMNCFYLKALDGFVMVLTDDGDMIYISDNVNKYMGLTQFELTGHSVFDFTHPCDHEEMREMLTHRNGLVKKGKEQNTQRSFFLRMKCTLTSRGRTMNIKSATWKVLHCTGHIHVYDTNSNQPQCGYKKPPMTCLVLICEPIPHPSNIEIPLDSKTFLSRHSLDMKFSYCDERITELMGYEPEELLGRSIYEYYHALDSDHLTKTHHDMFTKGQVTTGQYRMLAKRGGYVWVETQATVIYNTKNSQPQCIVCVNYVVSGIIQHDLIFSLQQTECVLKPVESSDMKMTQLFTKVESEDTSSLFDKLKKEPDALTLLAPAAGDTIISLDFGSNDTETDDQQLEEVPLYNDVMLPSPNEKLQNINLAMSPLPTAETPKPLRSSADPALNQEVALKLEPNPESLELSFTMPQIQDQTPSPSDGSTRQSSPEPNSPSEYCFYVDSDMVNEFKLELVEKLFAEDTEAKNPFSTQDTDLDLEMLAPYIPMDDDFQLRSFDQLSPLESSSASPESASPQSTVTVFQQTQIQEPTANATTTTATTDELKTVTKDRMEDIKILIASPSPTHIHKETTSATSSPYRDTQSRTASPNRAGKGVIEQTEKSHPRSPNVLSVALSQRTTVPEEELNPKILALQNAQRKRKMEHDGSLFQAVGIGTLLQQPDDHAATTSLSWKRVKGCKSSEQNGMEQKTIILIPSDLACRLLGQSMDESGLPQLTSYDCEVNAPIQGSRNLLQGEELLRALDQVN
Sequence of Signal transducer and activator of transcription 3 (Homo sapiens) (P40763 whole entry, looked up): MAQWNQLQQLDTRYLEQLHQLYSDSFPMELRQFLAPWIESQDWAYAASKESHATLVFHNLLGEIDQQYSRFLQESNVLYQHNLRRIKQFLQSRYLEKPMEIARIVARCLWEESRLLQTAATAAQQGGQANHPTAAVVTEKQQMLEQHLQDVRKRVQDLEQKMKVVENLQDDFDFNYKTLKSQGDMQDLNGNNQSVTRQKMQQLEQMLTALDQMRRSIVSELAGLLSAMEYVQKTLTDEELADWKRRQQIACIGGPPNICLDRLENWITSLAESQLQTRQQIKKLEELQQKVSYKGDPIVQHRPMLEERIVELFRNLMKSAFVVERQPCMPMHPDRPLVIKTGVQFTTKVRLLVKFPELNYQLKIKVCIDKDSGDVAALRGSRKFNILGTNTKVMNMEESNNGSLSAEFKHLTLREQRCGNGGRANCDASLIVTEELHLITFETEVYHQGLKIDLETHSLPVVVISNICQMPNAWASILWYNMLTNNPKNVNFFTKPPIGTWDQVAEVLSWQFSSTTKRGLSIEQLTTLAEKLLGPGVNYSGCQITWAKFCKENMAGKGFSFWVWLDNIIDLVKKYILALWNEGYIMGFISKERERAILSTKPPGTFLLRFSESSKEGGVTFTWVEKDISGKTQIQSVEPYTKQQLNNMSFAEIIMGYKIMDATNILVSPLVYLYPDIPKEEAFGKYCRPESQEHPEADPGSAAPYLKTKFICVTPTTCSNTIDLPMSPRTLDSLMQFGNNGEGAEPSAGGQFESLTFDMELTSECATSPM

OC1CCCCC1
not listed: [19] | [20]
inactive: all other assays above

CC1=C(/C=C/C(C)=C/C=C/C(C)=C/C(=O)O)C(C)(C)CCC1
active: [3] 54.4 µM and 106 µM | [7] 50.5 µM and 93 µM | [8] 39.7 µM and 55 µM | [9] 6.62 µM | [11] 1.48 µM and 1.26 µM | [12] 43.6 nM and 9.62 µM | [13] 8.89 µM | [14] 51.1 µM and 24.6 µM | [15] 11.9 µM | [18] 21.4 µM
inactive: [1] | [2] | [4] | [6] | [9] | [13] | [15] | [16] | [17] | [18]

ClC1=C(Cl)C(Cl)(Cl)C(Cl)=C1Cl
inactive: [2] | [4] | [5] | [6] | [9] | [12] | [13] | [14] | [16] | [17] | [18]
active: [1] 11.1 µM and 6.27 µM | [3] 14.6 µM and 11.1 µM | [6] 8.06 µM | [7] 8.88 µM and 5.39 µM | [8] 20.2 µM and 6.9 µM | [9] 13.5 µM | [11] 16.2 µM and 6.82 µM | [15] 15.7 µM and 7.29 µM | [16] 11.1 µM | [17] 21.7 µM

CN(C)C=O
not listed: [2] | [10] | [12]
inactive: all other assays above

CC(O)CO (configuration not stated)
not listed: [9] | [20]
inactive: all other assays above

NC(=O)N1C(=O)C(C(=O)c2cc(Cl)cs2)c2cc(F)c(Cl)cc21 (configuration not stated)
active: [5] 6.79 µM | [8] 14.9 µM | [9] 11 µM | [11] 4.07 µM | [13] 13.7 µM | [16] 4.78 µM
not listed: [10] | [20]
inactive: all other assays above
